Screening results as filed in PubChem BioAssay.
This is a sample that favours compounds with a hit; in the whole collection about 4% have one here.
Mtb UGM inh: M. tuberculosis UGM enzyme inhibitors, primary screen, biochemical, fluorescence polarization, single point | 320,000 compounds, 0.06% hits | UDP-galactopyranose mutase (Mycobacterium tuberculosis (strain ATCC 25618 / H37Rv)), … | inhibition, % at 10 µM | purified UGM, fluorescence polarization probe displacement | AID 504406, 2011; in the data active = inhibition above about 10%, passing the limit was not always enough
FBA Mtb inh: Mtb FBA enzyme inhibitors, primary screen, biochemical, fluorescence, strain H37Rv | purified M. tuberculosis FBA, fluorescence read-out | Fructose-bisphosphate aldolase (Mycobacterium tuberculosis (strain ATCC 25618 / H37Rv)), … | inhibition, % at 1 µM | AID 588726, 2011 | 360,000 compounds, 2.3% hits
Target sequence (P9WQA3 whole entry, looked up): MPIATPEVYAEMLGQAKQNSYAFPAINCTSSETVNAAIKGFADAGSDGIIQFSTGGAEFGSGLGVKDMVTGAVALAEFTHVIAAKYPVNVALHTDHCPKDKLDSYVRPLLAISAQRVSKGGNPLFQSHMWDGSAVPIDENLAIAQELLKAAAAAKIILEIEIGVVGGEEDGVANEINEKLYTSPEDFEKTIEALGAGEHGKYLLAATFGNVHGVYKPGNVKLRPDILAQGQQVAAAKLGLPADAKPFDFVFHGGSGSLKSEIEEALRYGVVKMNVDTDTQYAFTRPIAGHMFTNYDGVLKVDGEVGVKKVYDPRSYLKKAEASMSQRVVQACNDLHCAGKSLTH
Rv3671c inh: Rv3671c serine protease inhibitors, primary screen, biochemical, fluorescence polarization, M. tuberculosis H37Rv; P9WHR9; inhibition, % at 5.96 µM; 320,000 compounds, 0.048% hits; in the data active = inhibition above about 38%;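 also: extracellular domain of Rv3671c used as enzyme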
RecA splice inh: Mtb RecA intein splicing inhibitors, primary screen, biochemical, fluorescence, HTS; Protein RecA (Mycobacterium tuberculosis (strain ATCC 25618 / H37Rv)), P9WHJ3; cell-free RecA intein splicing; inhibition, % (no concentration beside the values); 290,000 compounds, 0.75% hits; AID 2221, 2009; in the data active = inhibition above about 30%
Mtb bLac sens: beta-lactam sensitization of Mtb H37Rv, H37Rv; M. tuberculosis H37Rv growth with meropenem, percent inhibition; inhibition, % at 25 µM; 330,000 compounds, 0.27% hits; call rule not given here;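 also: growth measured after seven days incubation then overnight dye step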
GDH-TPI counter-1: GDH-TPI coupling enzyme inhibitors, primary screen, artefact control for M. tuberculosis FBA inhibitor project, biochemical, absorbance, full deck; inhibition, % at 4.8 µM; GDH-TPI coupled enzyme counterscreen, NADH absorbance; 360,000 compounds, 1.2% hits; in the data active = inhibition above about 30%
Mtb FBA confirm: M. tuberculosis aldolase blockers, biochemical, fluorescence, strain H37Rv, confirmation; AID 651616, 2012; shares compounds with FBA Mtb inh; inhibition, % at 1 µM; purified M. tuberculosis FBA, fluorescence read-out; 5,600 compounds, 78% hits
GDH-TPI counter-2: GDH-TPI coupling enzyme inhibitors, artefact control for M. tuberculosis FBA inhibitor project, biochemical, fluorescence, high throughput. shares compounds with FBA Mtb inh. GDH-TPI coupled enzyme counterscreen. inhibition, % at 1 µM. 5,600 compounds, 81% hits; in the data active = inhibition above about 10%
Hits are given with their value; – = inactive; ? = inconclusive; · = not tested or not shown; + = active, no number. Rule as the data show it, unless noted: active = inhibition above about 27%; inactive = the rest.

SMILES | Mtb UGM inh | FBA Mtb inh | Rv3671c inh | RecA splice inh | Mtb bLac sens | GDH-TPI counter-1 | Mtb FBA confirm | GDH-TPI counter-2
O=C(CN1CCCCCC1)Nc1ccc(Cl)cn1 | – | – | – | – | – | – | · | ·
CC[C@]12c3[nH]c4cc(-c5ccco5)ccc4c3CCN1C(=O)[C@@H](CC(=O)NC(C)(C)C)C[C@@H]2C(=O)N1CCN(C(=O)C2CC2)CC1 | · | 27 | · | · | · | – | 63 | 52
O=c1cn[nH]c2ccccc12 | – | – | – | – | – | – | · | ·
CN1C(=O)NC(=O)C1c1ccccc1 (stereo not given) | · | – | · | · | · | – | · | ·
CCOc1ccccc1C(=O)Oc1ccc2ccc(=O)oc2c1 | – | 66 | – | – | – | – | 83 | 81
COc1ccc(C(=O)NCc2ccc3c(c2)OCO3)cc1 | – | – | – | – | – | – | · | ·
Cc1cc(=O)oc2cc(OC(C)C(=O)O)c(Cl)cc12 (stereo not given) | – | 31.5 | – | – | – | – | – | –
COc1ccc(-c2nc3c(-c4ccccc4)cnn3cc2C)cc1F | – | – | – | – | – | – | · | ·
O=C(CN1C(=O)/C(=C\c2cccc(Br)c2)Oc2ccccc21)NCCCN1CCOCC1 | – | 33 | – | – | – | – | 162 | 130
CCOC(=O)C1=C(COC(=O)c2ccc([N+](=O)[O-])o2)NC(=O)NC1C (stereo not given) | – | – | – | · | – | – | · | ·
Cc1nn(-c2ccccn2)c2nc(-c3cccs3)cc(C(=O)N3CCOCC3)c12 | – | 105 | – | – | – | 31 | 59 | 59
COc1cccc2oc3ccc(C#Cc4ccccn4)cc3c(=O)c12 | – | 86 | – | – | – | – | 99 | 83
CC1CCCCN1C(=S)Nc1ccc2nc3n(c(=O)c2c1)CCCCC3 (stereo not given) | – | 30 | – | – | – | – | 45 | 39
CCCCNc1ncnc2sc3c(c12)CCN(CCC)C3 | – | 34 | – | – | – | – | 99 | 89
C=CCn1c(C)cc(C(=O)Cn2c(C(C)O)nc3ccccc32)c1C (stereo not given) | – | 74 | – | – | – | – | 156 | 119
CC(C)CC1NC(=O)c2cc(Cl)ccc2-n2c1nc1ccc(F)cc1c2=O (stereo not given) | – | · | – | · | – | · | · | ·
O=C1[C@@H](Oc2ccccc2)[C@@H](c2cccnc2)N1c1ccccc1 | · | – | · | · | · | – | · | ·
Nc1cc(Cl)ccc1C(=O)OCC(=O)N1CCCCCC1 | – | 60 | – | · | – | – | – | –
CCn1cc(-c2cc(C(=O)O)c3ccccc3n2)cn1 | – | 53.8 | – | · | – | – | 59.7 | 44.5
CN(Cc1ccc(Cl)c(Cl)c1)C(=O)C1=CC=CN2CCS(=O)(=O)N=C12 | – | – | – | · | – | – | · | ·
Cc1ccc2nc(NCCCO)nc(-c3ccccc3)c2c1 | – | 31 | – | – | – | – | + | +
COc1ccc([C@H]2N[C@]3(CCCN(Cc4ccc(Cl)cc4)C3=O)[C@H]3C(=O)N(Cc4ccccc4)C(=O)[C@@H]23)cc1 | · | – | · | · | · | – | · | ·
CCOC(=O)C1CCN(S(=O)(=O)c2ccc3c4c(cccc24)C(=O)N3CC)CC1 | – | 43 | – | · | – | – | 49 | 30
CCCC(=O)N1CCC1(C)C(=O)Nc1ccc2nccnc2c1 (stereo not given) | · | 43 | · | · | · | – | 45 | 24
Cc1ccc(S(=O)(=O)N(C)C)cc1NC(=O)C1CCCCN1S(=O)(=O)c1ccccc1 (stereo not given) | – | 106 | – | · | – | – | 132 | 108
SMILES | Mtb UGM inh | FBA Mtb inh | Rv3671c inh | RecA splice inh | Mtb bLac sens | GDH-TPI counter-1 | Mtb FBA confirm | GDH-TPI counter-2
Cc1nc2nc(-c3ccco3)nn2c(C)c1Cl | – | 38 | – | – | – | – | 37 | 35
CCOC(=O)Cc1cn(C(=O)OC(C)(C)C)c2ccccc12 | – | – | – | · | – | – | · | ·
O=C(c1ccc2c3n(nc2c1)-c1ccccc1CO3)N1CCCCC1 | – | – | – | – | – | – | · | ·
C=CCc1cccc2cc(C(=O)N3CCN(C(=O)c4ccccc4)CC3)c(=O)oc12 | – | – | – | – | – | – | · | ·
Cc1c(CCC(=O)NCC(=O)NCC(=O)O)c(=O)oc2cc3oc4c(c3cc12)CCCC4 | – | 35 | – | – | – | – | – | –
COc1ccc2c(c1)NP(=S)(c1ccccc1)N2C (stereo not given) | · | 27 | · | · | · | – | 67 | 55
Cn1c(=O)c2cc(NC(=O)CCc3ccc4c(c3)OCO4)ccc2n1Cc1ccc(F)cc1 | · | 85 | · | · | · | – | 48 | 21
CCO/C=C1/C(=O)N(c2ccccc2OC)C(=O)c2ccccc21 | – | 35 | – | – | – | – | 96 | 81
CC1CC(C)CN(C(=O)/C=C/c2ccc(S(=O)(=O)N3CCOCC3)cc2)C1 (stereo not given) | – | – | – | · | – | – | · | ·
COc1ccc2cc(OC)c(C(=O)N3CCOCC3)cc2c1 | – | 36 | – | – | – | – | – | –
CN(CC(=O)NCCc1ccccc1)Cc1ccco1 | – | – | – | – | – | – | · | ·
COc1ccc(-c2cc(C(=O)N3CCCCCC3)c3ccccc3n2)cc1OC | · | – | · | · | · | – | · | ·
CCOC(=O)c1sc2nc(C(C)C)c3c(c2c1N)CCC3 | – | 28.8 | – | – | – | – | 95.8 | 82.2
CCOC(=O)c1nc(-c2ccccc2)oc1N1CCOCC1 | – | 97 | – | – | – | – | 120 | 95
CCCCCCC(C)n1[nH]c(=O)cc1N (stereo not given) | – | – | – | – | – | – | · | ·
Cc1cc(NC(=O)CSCC(=O)Nc2nc3ccccc3s2)no1 | – | – | – | · | – | – | · | ·
N#Cc1nc(-c2ccccc2)oc1N1CCN(C(=O)c2ccco2)CC1 | – | 68 | – | – | – | – | 41 | 32
CCOc1ncccc1C(=O)Nc1ccc2nc(C)sc2c1 | – | – | – | – | – | – | · | ·
COc1ccc(CCC(C)NCc2cccc(Br)c2)cc1 (stereo not given) | – | – | – | – | – | – | · | ·
Cc1ccc(S(=O)(=O)NC(=O)C2(C)CCN2C(=O)C2CC2)cc1 (stereo not given) | · | – | · | · | · | – | · | ·
COC(=O)C1CCN(C(=O)COC(=O)c2oc3ccc(OC)cc3c2C)CC1 | – | 51 | – | – | ? | – | 108 | 103
CCCCc1cc(=O)oc2cc(C)cc(OC(C)C(=O)NC(Cc3c[nH]c4ccc(O)cc34)C(=O)O)c12 (stereo not given) | – | 37 | – | – | – | – | 132 | 102
Cc1cc(=O)oc2c(C)c(OCC(=O)NCC3CCC(C(=O)O)CC3)ccc12 (stereo not given) | – | – | – | – | – | – | · | ·
Cc1ccc(-c2cc3nc(-c4ccccc4)cc(NCCCO)n3n2)cc1 | · | 83.2 | · | · | · | – | 72.0 | 54.3
